# Counter-ions that a name gives are not always drawn. Values without a mark were called inactive.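 How the source made its calls: for the amine columns active = adjusted P below 0.05 in both replicates with a change the same way and a mean fold change under 0.8 or over 1.25; inactive = the rest.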
# System: Klebsiella aerogenes DSM 30053
# Assay: fold change of Putrescine concentration vs plate DMSO controls (fold change (ratio)); higher = more amine produced, active = hit call of the paper (significant change in both replicates, either direction)
# Settings: incubation time: 27 h, anaerobic, 37 °C
# Outline: (§1)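 Amines were quantified by LC–triple-quadrupole MS in dynamic MRM mode against external calibration curves, with drift correction within each batch. The samples were whole anaerobic mGAM cultures of four gut bacterial strains, grown for 27 h at 37 °C in 80 µL wells and extracted with cold acetonitrile/methanol with 0.1% formic acid, then centrifuged. Values are reported as fold change over DMSO controls on the same plate. The mean of 2 biological replicates is given.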
row,Compound,fold change of Putrescine concentration
1,Cc1cc(NS(=O)(=O)c2ccc(N)cc2)no1 [Sulfamethoxazole] (20 µM),1.03
2,Fc1ccc(C(c2ccc(F)cc2)N2CCN(C/C=C/c3ccccc3)CC2)cc1 [Flunarizine dihydrochloride] (20 µM),0.981
3,CN1CCN(CCCN2c3ccccc3Sc3ccc(S(=O)(=O)N(C)C)cc32)CC1 [Thioproperazine dimesylate] (20 µM),0.976
4,Cn1c(=O)c2nc[nH]c2n(C)c1=O [Theophylline monohydrate] (20 µM),0.957
5,COC(=O)C1=C(C)NC(C)=C(C(=O)OC)C1c1ccccc1[N+](=O)[O-] [Nifedipine] (20 µM),1.01
6,O=C(NCc1ncc(C(F)(F)F)cc1Cl)c1c(Cl)cccc1Cl (20 µM),1.02
7,CC(=O)Oc1ccccc1C(=O)Nc1ncc([N+](=O)[O-])s1 [Nitazoxanide] (20 µM),0.982
8,CC(=O)CCCCn1c(=O)c2c(ncn2C)n(C)c1=O [Pentoxifylline] (20 µM),1.02
9,CN(C)CCc1c[nH]c2ccc(Cn3cncn3)cc12 [Rizatriptan benzoate] (20 µM),1.01

# System: Escherichia coli IAI1
# Assay: fold change of Cadaverine concentration vs plate DMSO controls (fold change (ratio)); higher = more amine produced, active = hit call of the paper (significant change in both replicates, either direction)
# Settings: incubation time: 27 h, anaerobic, 37 °C
# Outline: as §1
row,Compound,fold change of Cadaverine concentration
1,CNC(=C[N+](=O)[O-])NCCSCc1ccc(CN(C)C)o1 [Ranitidine hydrochloride] (20 µM),1.03
2,C/C(O)=C(\C#N)C(=O)Nc1ccc(C(F)(F)F)cc1 [Teriflunomide] (20 µM),1.09
3,Cc1ccsc1/C=C/C1=NCCCN1C [Morantel tartrate] (20 µM),1.03
4,CCCCOCCOCCOCc1cc2c(cc1CCC)OCO2 (20 µM),1.02
5,CC(C)C(=O)Nc1ccc([N+](=O)[O-])c(C(F)(F)F)c1 [Flutamide] (20 µM),0.982
6,N=c1nc(N2CCCCC2)cc(N)n1O [Minoxidil] (20 µM),0.995
7,C[C@]12CCC3=C4CCC(=O)C=C4CC[C@H]3[C@@H]1CC[C@@]2(O)CC#N [Dienogest] (20 µM),0.993
8,CN(Cc1cnc2nc(N)nc(N)c2n1)c1ccc(C(=O)N[C@@H](CCC(=O)O)C(=O)O)cc1 [Amethopterin] (20 µM),1
9,NC(=O)C1CO1 (stereo unspecified) [Glycidamide] (20 µM),1.02
10,O=C1[C@H]2CCCC[C@H]2C(=O)N1CCCCN1CCN(c2nsc3ccccc23)CC1 [Perospirone hydrochloride] (20 µM),1.03
11,C=C1[C@H](CO)[C@@H](O)C[C@@H]1n1cnc2c(=O)[nH]c(N)nc21 [Entecavir] (20 µM),1.04
12,O=c1n(CCCN2CCN(c3cccc(Cl)c3)CC2)nc2ccccn12 [Trazodone hydrochloride] (20 µM),0.982
13,CC(=O)Nc1nnc(S(N)(=O)=O)s1 [Acetazolamide] (20 µM),0.971
14,CCOC(=O)C1=C(C)NC(C)=C(C(=O)OC)C1c1cccc([N+](=O)[O-])c1 (stereo unspecified) [Nitrendipine] (20 µM),1.01
15,CCCSS/C(CCO)=C(/C)N(C=O)Cc1cnc(C)nc1N [Prosultiamine] (20 µM),0.958
16,CC(C)NCC(O)c1ccc(NS(C)(=O)=O)cc1 (stereo unspecified) [Sotalol hydrochloride] (20 µM),1.08
17,NC(=O)OCC(O)COc1ccc(Cl)cc1 (stereo unspecified) [Chlorphensin carbamate] (20 µM),0.951
18,C[C@]12CC[C@H]3[C@@H](CCC4=CC(=O)CC[C@@]43C)[C@@H]1CC[C@@H]2C(=O)CO [Deoxycorticosterone] (20 µM),0.96
19,OC(CCCN1CCCCC1)(c1ccccc1)c1ccccc1 [Diphenidol hydrochloride] (20 µM),0.932
20,Cc1cccc(Nc2ccncc2S(=O)(=O)NC(=O)NC(C)C)c1 [Torsemide] (20 µM),0.976
21,CCN(CC)C(=O)Nc1ccc(OCC(O)CNC(C)(C)C)c(C(C)=O)c1 (stereo unspecified) [Celiprolol hydrochloride] (20 µM),1.02
22,CC(NCCC(c1ccccc1)c1ccccc1)c1ccccc1 (stereo unspecified) [Fendiline hydrochloride] (20 µM),0.196 (active)
